PubChem BioAssay (EPA / NIEHS)
The source made the active and inactive calls. How the source made its calls: active means hit-call score of the fitted dose curve at least 0.9, where 1 is the maximum; inactive means score below 0.9.

assay: CCTE_Padilla_ZF_Score.Blood_pooling: CCTE's 144 Hour Post-fertilization zebrafish Assay Score for Blood Pooling, Padilla Lab (AID 2284415)
In short: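 Blood pooling was scored at 6 dpf under a stereo microscope by two blinded assessors, fitted upward against DMSO. Single embryos were dosed at 6–8 hpf in 10% Hanks', kept sealed at 26C (14:10 h cycle) and rinsed at 5 dpf.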

Q: For `C[Si](Cl)(Cl)CCC(F)(F)C(F)(F)C(F)(F)C(F)(F)C(F)(F)C(F)(F)F`, which outcome is on record?
A: inactive

Q: With `NC(=O)C(F)(F)C(F)(F)C(F)(F)C(F)(F)C(N)=O` as the compound, how does the outcome read?
A: inactive

Q: For `NCC(F)(F)C(F)(F)C(F)(F)C(F)(F)C(F)(F)C(F)(F)C(F)(F)C(F)(F)F`, which outcome is on record?
A: inactive

Q: Which outcome does the source give for `O=S(=O)(O)CCC(F)(F)C(F)(F)C(F)(F)C(F)(F)C(F)(F)C(F)(F)C(F)(F)C(F)(F)F` here?
A: inactive

Q: With `OCC(F)(F)C(F)(F)C(F)(F)CO` as the compound, how does the outcome read?
A: inactive

Q: Which outcome does the source give for `CN(C(=O)C(F)(F)C(F)(F)C(F)(F)F)[Si](C)(C)C` here?
A: inactive

Q: For `COC(F)(C(F)F)C(F)(F)F` (configuration not stated), which outcome is on record?
A: inactive

Q: Which outcome does the source give for `O=C(F)C1(F)C(F)(F)C(F)(F)C(F)(F)C(F)(F)C1(F)F` here?
A: inactive

Q: Which outcome does the source give for `O=S(=O)(O)CCC(F)(F)C(F)(F)C(F)(F)C(F)(F)F` here?
A: inactive

Q: With `NC(=O)C(F)(F)C(F)(F)C(F)(F)F` as the compound, how does the outcome read?
A: inactive

Q: For `OC(O)C(F)(F)C(F)(F)F`, which outcome is on record?
A: inactive

Q: For `OCCCCC(F)(F)C(F)(F)C(F)(F)C(F)(F)F`, which outcome is on record?
A: inactive

Q: With `OCC(O)CC(F)(F)C(F)(F)C(F)(F)C(F)(F)F` (configuration not stated) as the compound, how does the outcome read?
A: inactive

Q: With `O=C(O)CCC(F)(F)C(F)(F)C(F)(F)C(F)(F)C(F)(F)C(F)(F)C(F)(F)F` as the compound, how does the outcome read?
A: inactive

Q: Which outcome does the source give for `OCC(O)CC(F)(F)C(F)(F)C(F)(F)C(F)(F)C(F)(F)C(F)(F)C(F)(F)C(F)(F)F` (configuration not stated) here?
A: inactive

Q: With `OCCCC(F)(F)C(F)(F)C(F)(F)C(F)(F)C(F)(F)C(F)(F)C(F)(F)C(F)(F)F` as the compound, how does the outcome read?
A: inactive

Q: For `OCC(F)(F)C(F)(F)C(F)(F)C(F)(F)C(F)(F)C(F)(F)C(F)(F)C(F)(F)CO`, which outcome is on record?
A: inactive
